Reference: the supplement of paper PMC7411640
Counter-ions that a name gives are not always drawn.

tested on: MDA-MB-468; assay: phospho-S6 immunofluorescence (DAPI-normalised), per-plate z-score; higher = higher phospho-S6 signal (less pathway suppression); conditions: co-treatment: vehicle; 24 h
Method: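 GPCR-targeted compound library (MedChemExpress HY-L006) tested on MDA-MB-468 PTEN-null TNBC cells in 384-well plates at 0.1, 1 or 10 uM, combined with vehicle, GDC0941 450 nM or lapatinib 1 uM, for 24 h. Phospho-S6 (S240/244) immunofluorescence normalised to DAPI and expressed as a per-plate z-score; values are the mean of biological triplicates.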

| SMILES | phospho-S6 immunofluorescence (z-score) |
| --- | --- |
| CN1CCN(C2=Nc3ccccc3Oc3ccc(Cl)cc32)CC1 [Loxapine] (compound 10 µM) | 0.95 |
| Cc1[nH]cnc1CN1CCc2c(c3ccccc3n2C)C1=O [Alosetron (Hydrochloride)] (compound 10 µM) | 1.01 |
| OC[C@H]1O[C@@H](n2cnc3c(N[C@@H]4CCc5ccccc54)ncnc32)[C@H](O)[C@@H]1O (compound 10 µM) | 1.18 |
| CC[C@H](NC(=O)c1c(O)c(-c2ccccc2)nc2ccccc12)c1ccccc1 [Talnetant] (compound 10 µM) | 0.13 |
| C[C@@H](O[C@H]1OCCN(Cc2n[nH]c(=O)[nH]2)[C@H]1c1ccc(F)cc1)c1cc(C(F)(F)F)cc(C(F)(F)F)c1 [Aprepitant] (compound 10 µM) | 0.64 |
| CCc1c(C(=O)NCCc2ccc(N3CCCCC3)cc2)[nH]c2ccc(Cl)cc12 (compound 10 µM) | 0.27 |
| CC1(C)C(=O)N(CCN2CCC(C(=O)c3ccc(F)cc3)CC2)c2ccccc21 (compound 10 µM) | 0.28 |
| COc1cc(C(=O)NCc2ccc(OCCN(C)C)cc2)cc(OC)c1OC [Trimethobenzamide hydrochloride] (compound 10 µM) | 0.51 |
| CC(=O)OCC(=O)NCCCOc1cccc(CN2CCCCC2)c1 [Roxatidine (Acetate Hydrochloride)] (compound 10 µM) | 0.91 |
| COc1ccc(-c2oc3c(CC=C(C)C)c(O)cc(O)c3c(=O)c2O[C@@H]2O[C@@H](C)[C@H](O)[C@@H](O)[C@H]2O)cc1 [Baohuoside I] (compound 10 µM) | -7.08 |
